The source of these data is PubChem BioAssay (NCATS).

Structures are written as SMILES. Results filed as inconclusive are left out. A call without a number means that no potency is given here. Active and inactive are the calls of the source. Calls follow the shape of the full dose curve; tested in HEK293 reporter line.
Potency is read from the fitted curve at half-maximal effect.

The assay is described as follows: qHTS for Inhibitors of the Functional Ribonucleoprotein Complex (vRNP) of Lassa (LASV) Arenavirus: LASV Primary Screen - GLuc reporter signal (AID 1347082). Also: nearly all actives have a fitted effect of over 60% in size. As to conditions: LASV minigenome vRNP, Gaussia luciferase reporter; series mostly up to 57.5 µM.
In the case of `CN(C)CC/C=C1\c2ccccc2Sc2ccc(Cl)cc21`, the Potency entry was “inactive”.

For `O=C(CCCN1CCN(c2ccc(F)cc2)CC1)NC1c2ccccc2CSc2ccccc21` (configuration not stated), the Potency is 24.3 µM (active).

As for `COC[C@@H](c1ccc(C(F)(F)F)cc1)N1CCN(C2(C)CCN(C(=O)c3c(C)ncnc3C)CC2)C[C@H]1C`, the Potency result is “inactive”.

As for `O=Cc1ccc(O)c(O)c1O`, the Potency entry is “inactive”.

`CC(NCCC(c1ccccc1)c1ccccc1)c1ccccc1` (configuration not stated): the Potency entry was “inactive”.

With `CCO[C@@H]1O[C@H](C(COCc2ccccc2)OCc2ccccc2)[C@H](OCc2ccccc2)[C@H]1O` (some centres not stated), the Potency entry is “inactive”.

For the compound `O=C(N[C@@H]1N=C(c2ccccc2F)c2cccc3c2N(CC3)C1=O)c1cc2ccccc2[nH]1`, the Potency result is “inactive”.

As for `CCCOc1ccc2nc(NC(=O)OC)[nH]c2c1`, the Potency entry is “inactive”.

For `CN1CCCC(n2nc(Cc3ccc(Cl)cc3)c3ccccc3c2=O)CC1` (configuration not stated), the Potency result is “inactive”.

Consider `CCOC(=O)[C@H](CCc1ccccc1)N[C@@H](C)C(=O)N(CC(=O)O)C1Cc2ccccc2C1`, for which the Potency result is “inactive”.

As for `CCOC(=O)Nc1ccc(NCc2ccc(F)cc2)nc1N`, the Potency result was “inactive”.

Take `CN(C)C(=O)Oc1cc(OC(=O)N(C)C)cc(C(O)CNC(C)(C)C)c1` (configuration not stated): the Potency entry was “inactive”.

Regarding `Cc1nnc2n1-c1sc(CCc3ccc(CC(C)C)cc3)cc1C(c1ccccc1Cl)=NC2C` (configuration not stated), the Potency entry was “inactive”.

For the compound `Cc1c(C)n(CCN(C)C)c2ccc(C(=O)OCCN(C)C)cc12`, the Potency entry is “inactive”.

For `C[C@@H]1CN(CCCn2c3ccccc3c3ccccc32)C[C@H](C)N1`, the Potency entry is “inactive”.

Consider `COc1cc(N)c(Cl)cc1C(=O)NC1CCN(Cc2ccccc2)CC1`, for which the Potency entry is “inactive”.

Consider `O=C(NOCC1CC1)c1ccc(F)c(F)c1Nc1ccc(I)cc1Cl`, for which the Potency result was “inactive”.
